Laboratory results: PubChem BioAssay AID1259421 (Broad Institute, 2018)
“And” between values parts separate entries of the source, which are not always exact repeats. Equal entries are not always repeated. The campaign covered roughly 6,400 compounds. About 610 (9.5%) were called active. No stated cut-off is given here; in the data, active means activity change below about -70%; inconclusive means no clear call, values can overlap the other calls; inactive means above that. What follows is part of a selection rich in actives, with near analogues and random picks from the rest.

Assay: T. gondii ME49Luc in HeLa cells, luciferase assay, 72 h, no IFN-y (AID 1259421)
Details: stronger effect = lower value, concentration not given here
With `CCCCCCCCCCCCC/C=C/[C@@H](O)[C@H](CO)NC(C)=O` the activity change, negative = inhibition was 16.6% (inactive).
For `Cc1cn([C@H]2O[C@@H](CO)[C@H](O)[C@@H]2F)c(=O)[nH]c1=O`, the activity change, negative = inhibition was 14.2% (inactive).
With `O=C(O)COCCN1CCN([C@H](c2ccccc2)c2ccc(Cl)cc2)CC1` the activity change, negative = inhibition was -64.2% (inactive).
In the case of `COC1CCC(N(C(=O)C2CCC(C)CC2)c2cc(C3=CCCCC3)sc2C(=O)O)CC1` (configuration not stated), the activity change, negative = inhibition is reported as 5.25% (inactive).
In the case of `CCCn1c(=O)c2[nH]cnc2n(-c2ccc(Cl)cc2)c1=O`, the activity change, negative = inhibition is reported as 15.7% (inactive) and 11% (inactive).
With `c1ccc(-c2n[nH]c3c2oc2ccccc23)cc1` the activity change, negative = inhibition was 129% (inactive) and 2.12% (inactive).
With `CN=C(NC#N)Nc1ccc(C2=NNC(=O)CC2C)cc1` (configuration not stated) the activity change, negative = inhibition was 27% (inactive) and 4.42% (inactive).
With `CCCC(C)NC(=O)c1ccc(Cl)c(Cl)c1` (configuration not stated) the activity change, negative = inhibition was 6.33% (inactive).
For `CC(C)C1C(=O)N(S(C)(=O)=O)[C@@H]2CCN(C(=O)/C=C/CN3CCCCC3)[C@@H]12` (some centres not stated), the activity change, negative = inhibition was 12% (inactive).
For `C=CC(=O)Nc1cccc(Sc2nc(Nc3ccc(N4CCN(C)CC4)cc3)ncc2Cl)c1`, the activity change, negative = inhibition was -58.5% (inactive).
With `CC(C)(C)NC(=O)[C@H]1CCC2C3CC[C@H]4NC(=O)C=C[C@]4(C)C3CC[C@@]21C` (some centres not stated) the activity change, negative = inhibition was -5.92% (inactive).
In the case of `COc1ncnc(N)c1OC`, the activity change, negative = inhibition is reported as 8.31% (inactive).
In the case of `Cc1cc(/C=C/C#N)cc(C)c1Nc1ccnc(Nc2ccc(C#N)cc2)n1`, the activity change, negative = inhibition is reported as 17.7% (inactive).
With `COc1cccc(OC)c1-c1cc(C(=O)NC2(C(=O)O)C3CC4CC(C3)CC2C4)nn1-c1ccc(C(=O)N(C)CCCN(C)C)cc1C(C)C` (configuration not stated) the activity change, negative = inhibition was -1.72% (inactive).
In the case of `NS(=O)(=O)c1cc2c(cc1Cl)NC(C1CC3C=CC1C3)NS2(=O)=O` (configuration not stated), the activity change, negative = inhibition is reported as -95.9% (active).
For `O=c1[nH]c(-c2ccc(C(F)(F)F)cc2)nc2c1CSCC2`, the activity change, negative = inhibition was 29.4% (inactive).
With `O=C(O)CCC/C=C/CC1COC(C(F)(F)F)OC1c1ccccc1O` (configuration not stated) the activity change, negative = inhibition was 0.246% (inactive).
For `CC1(C)C2CC[C@]3(C)[C@H](C(=O)C=C4[C@@H]5C[C@@](C)(C(=O)O)CC[C@]5(C)CC[C@]43C)[C@@]2(C)CC[C@@H]1OC(=O)CCC(=O)O` (some centres not stated), the activity change, negative = inhibition was 6.15% (inactive) and 3.75% (inactive).
In the case of `COc1ccc2cc1Oc1ccc(cc1)C[C@H]1c3c(cc4c(c3Oc3cc5c(cc3OC)CCN(C)[C@@H]5C2)OCO4)CCN1C`, the activity change, negative = inhibition is reported as 12.1% (inactive) and -4.88% (inactive).
In the case of `C#C[C@]1(OC(C)=O)CCC2C3CCC4=CC(=O)CC[C@@H]4C3CC[C@@]21C` (some centres not stated), the activity change, negative = inhibition is reported as -79.9% (active) and -90.3% (active).
In the case of `COc1cc2ncnc(Nc3ccc(F)c(Cl)c3)c2cc1NC(=O)/C=C/CN1CCCCC1`, the activity change, negative = inhibition is reported as -80.3% (active).
With `COCCCOc1ccnc(CS(=O)c2nc3ccccc3[nH]2)c1C` (configuration not stated) the activity change, negative = inhibition was 106% (inactive) and 41.3% (inactive).
